Legend:
Test in all cases: log2 ratio of Biotin-Ahx-Ub-VS probe labelling (fragment/DMSO); higher = less target engagement (more negative = stronger competition), active = hit call of the paper (q ≤ 0.05, log2 ratio ≤ -1)
Conditions in all cases: compound concentration: 200 uM; treatment time: 3 h
USP42 = target: T1, USP42 (UniProt Q9H9J4)
T1 sequence (whole entry): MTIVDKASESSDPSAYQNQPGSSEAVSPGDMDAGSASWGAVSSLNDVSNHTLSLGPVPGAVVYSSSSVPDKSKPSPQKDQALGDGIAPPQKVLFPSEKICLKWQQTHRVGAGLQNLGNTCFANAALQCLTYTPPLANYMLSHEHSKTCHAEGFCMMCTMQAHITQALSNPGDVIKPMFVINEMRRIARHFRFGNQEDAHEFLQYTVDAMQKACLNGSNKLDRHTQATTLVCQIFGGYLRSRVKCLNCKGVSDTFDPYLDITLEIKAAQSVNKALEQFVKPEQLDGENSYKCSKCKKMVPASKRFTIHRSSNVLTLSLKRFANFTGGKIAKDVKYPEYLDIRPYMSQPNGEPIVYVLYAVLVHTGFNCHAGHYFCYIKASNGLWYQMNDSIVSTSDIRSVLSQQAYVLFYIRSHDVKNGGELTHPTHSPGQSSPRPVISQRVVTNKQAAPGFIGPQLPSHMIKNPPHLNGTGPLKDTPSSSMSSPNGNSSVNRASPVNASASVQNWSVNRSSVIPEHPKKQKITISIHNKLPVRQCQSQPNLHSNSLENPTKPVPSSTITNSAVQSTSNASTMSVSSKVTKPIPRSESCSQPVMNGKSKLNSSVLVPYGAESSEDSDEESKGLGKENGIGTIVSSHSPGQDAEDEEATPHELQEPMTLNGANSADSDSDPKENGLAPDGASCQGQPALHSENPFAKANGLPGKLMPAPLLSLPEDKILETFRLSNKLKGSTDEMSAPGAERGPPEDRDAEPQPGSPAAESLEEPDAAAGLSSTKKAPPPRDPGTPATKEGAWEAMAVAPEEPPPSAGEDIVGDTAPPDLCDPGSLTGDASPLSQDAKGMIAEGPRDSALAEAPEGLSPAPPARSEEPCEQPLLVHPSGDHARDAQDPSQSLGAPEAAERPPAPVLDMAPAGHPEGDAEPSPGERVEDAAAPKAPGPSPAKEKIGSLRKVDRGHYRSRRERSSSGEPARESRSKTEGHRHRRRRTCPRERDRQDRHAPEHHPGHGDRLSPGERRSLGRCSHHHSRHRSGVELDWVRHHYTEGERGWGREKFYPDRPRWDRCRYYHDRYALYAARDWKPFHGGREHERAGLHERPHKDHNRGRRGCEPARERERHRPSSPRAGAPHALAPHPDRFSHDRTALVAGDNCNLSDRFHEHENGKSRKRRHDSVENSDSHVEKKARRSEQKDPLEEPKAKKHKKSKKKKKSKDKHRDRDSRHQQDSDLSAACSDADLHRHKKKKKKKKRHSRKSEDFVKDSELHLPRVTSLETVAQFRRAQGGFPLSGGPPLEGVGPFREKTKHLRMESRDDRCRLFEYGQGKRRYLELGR
How it was run: (§1)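 Labelled DUBs from HEK293T lysate were NeutrAvidin-enriched, digested with LysC and trypsin, and run by diaPASEF LC-MS/MS. Before that, each 495 µg sample in Tris/CHAPS/IGEPAL buffer with protease inhibitors was treated in triplicate with fragment at 200 µM or vehicle for 3 h, then with Biotin-Ahx-Ub-VS at 0.5 µM final for 1 h. Values are average log2 ratios of fragment over vehicle by unpaired t-test, based on global-median-normalised Spectronaut label-free quantities from proteins with ≥2 unique peptides.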

USP46 = USP46 (UniProt P62068)
How it was run: as §1

USP47 = target: T2, USP47 (UniProt Q96K76)
T2 sequence (whole entry): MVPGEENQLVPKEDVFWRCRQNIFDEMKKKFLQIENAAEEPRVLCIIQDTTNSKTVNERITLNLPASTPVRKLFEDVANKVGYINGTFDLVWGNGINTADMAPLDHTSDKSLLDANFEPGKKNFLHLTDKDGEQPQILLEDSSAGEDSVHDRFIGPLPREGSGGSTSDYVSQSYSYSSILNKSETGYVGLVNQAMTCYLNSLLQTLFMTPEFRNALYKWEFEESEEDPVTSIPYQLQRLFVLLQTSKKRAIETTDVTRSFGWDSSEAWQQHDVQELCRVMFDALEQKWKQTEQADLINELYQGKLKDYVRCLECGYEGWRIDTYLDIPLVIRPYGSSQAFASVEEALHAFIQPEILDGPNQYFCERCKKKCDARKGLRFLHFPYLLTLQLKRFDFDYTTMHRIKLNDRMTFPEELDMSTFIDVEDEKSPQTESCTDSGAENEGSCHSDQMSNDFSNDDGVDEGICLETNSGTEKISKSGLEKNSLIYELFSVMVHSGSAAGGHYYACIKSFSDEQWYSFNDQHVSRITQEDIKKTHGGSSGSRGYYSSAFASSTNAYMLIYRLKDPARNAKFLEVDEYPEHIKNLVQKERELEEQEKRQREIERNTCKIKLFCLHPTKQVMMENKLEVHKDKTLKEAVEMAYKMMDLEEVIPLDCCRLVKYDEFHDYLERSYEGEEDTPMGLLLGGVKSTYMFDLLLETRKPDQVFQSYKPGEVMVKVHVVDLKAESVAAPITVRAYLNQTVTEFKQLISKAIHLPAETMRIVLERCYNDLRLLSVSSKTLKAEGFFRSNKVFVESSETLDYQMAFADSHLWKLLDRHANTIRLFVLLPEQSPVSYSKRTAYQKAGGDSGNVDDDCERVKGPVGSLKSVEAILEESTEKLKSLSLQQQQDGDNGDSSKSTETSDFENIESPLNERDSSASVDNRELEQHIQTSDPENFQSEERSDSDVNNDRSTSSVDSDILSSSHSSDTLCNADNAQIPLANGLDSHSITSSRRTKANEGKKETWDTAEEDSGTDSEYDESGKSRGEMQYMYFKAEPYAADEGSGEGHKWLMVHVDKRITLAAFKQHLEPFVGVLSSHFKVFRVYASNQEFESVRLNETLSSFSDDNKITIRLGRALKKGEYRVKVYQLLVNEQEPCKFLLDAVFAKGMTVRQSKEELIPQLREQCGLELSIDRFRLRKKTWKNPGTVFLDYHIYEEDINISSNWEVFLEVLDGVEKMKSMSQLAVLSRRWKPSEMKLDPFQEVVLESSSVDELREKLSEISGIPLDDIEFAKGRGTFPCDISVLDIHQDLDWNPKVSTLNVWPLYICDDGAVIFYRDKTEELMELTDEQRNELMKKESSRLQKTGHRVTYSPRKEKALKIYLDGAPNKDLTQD
How it was run: as §1

USP48 = target: T3, USP48 (UniProt Q86UV5)
T3 sequence (whole entry): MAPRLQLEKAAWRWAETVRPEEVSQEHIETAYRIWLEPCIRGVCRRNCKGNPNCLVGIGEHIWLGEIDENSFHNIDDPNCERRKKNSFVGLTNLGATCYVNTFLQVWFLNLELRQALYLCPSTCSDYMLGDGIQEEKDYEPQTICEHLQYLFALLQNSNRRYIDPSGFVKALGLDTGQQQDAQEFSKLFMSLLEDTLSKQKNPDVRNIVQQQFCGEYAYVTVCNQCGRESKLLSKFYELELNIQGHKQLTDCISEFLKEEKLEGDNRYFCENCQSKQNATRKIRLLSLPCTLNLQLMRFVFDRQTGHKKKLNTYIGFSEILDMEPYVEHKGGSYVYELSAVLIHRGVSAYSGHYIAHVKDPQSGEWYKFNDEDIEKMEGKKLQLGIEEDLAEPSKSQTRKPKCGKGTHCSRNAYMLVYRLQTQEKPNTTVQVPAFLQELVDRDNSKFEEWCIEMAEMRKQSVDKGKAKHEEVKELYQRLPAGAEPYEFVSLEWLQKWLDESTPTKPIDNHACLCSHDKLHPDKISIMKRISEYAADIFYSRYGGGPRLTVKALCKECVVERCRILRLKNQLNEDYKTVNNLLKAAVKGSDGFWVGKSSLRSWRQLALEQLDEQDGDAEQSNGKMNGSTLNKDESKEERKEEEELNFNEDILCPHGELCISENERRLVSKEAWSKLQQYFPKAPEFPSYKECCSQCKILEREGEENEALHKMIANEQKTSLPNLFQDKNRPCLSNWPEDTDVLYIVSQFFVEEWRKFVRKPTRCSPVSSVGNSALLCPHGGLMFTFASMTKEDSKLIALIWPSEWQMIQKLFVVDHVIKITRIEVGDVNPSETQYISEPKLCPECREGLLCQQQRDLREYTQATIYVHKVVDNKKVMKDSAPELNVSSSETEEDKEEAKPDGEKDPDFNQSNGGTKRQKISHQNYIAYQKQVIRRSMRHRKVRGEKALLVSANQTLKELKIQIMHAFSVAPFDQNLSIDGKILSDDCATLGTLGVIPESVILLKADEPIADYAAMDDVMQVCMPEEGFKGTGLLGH
How it was run: as §1

USP5 = target: T4, USP5 (UniProt P45974)
T4 sequence (whole entry): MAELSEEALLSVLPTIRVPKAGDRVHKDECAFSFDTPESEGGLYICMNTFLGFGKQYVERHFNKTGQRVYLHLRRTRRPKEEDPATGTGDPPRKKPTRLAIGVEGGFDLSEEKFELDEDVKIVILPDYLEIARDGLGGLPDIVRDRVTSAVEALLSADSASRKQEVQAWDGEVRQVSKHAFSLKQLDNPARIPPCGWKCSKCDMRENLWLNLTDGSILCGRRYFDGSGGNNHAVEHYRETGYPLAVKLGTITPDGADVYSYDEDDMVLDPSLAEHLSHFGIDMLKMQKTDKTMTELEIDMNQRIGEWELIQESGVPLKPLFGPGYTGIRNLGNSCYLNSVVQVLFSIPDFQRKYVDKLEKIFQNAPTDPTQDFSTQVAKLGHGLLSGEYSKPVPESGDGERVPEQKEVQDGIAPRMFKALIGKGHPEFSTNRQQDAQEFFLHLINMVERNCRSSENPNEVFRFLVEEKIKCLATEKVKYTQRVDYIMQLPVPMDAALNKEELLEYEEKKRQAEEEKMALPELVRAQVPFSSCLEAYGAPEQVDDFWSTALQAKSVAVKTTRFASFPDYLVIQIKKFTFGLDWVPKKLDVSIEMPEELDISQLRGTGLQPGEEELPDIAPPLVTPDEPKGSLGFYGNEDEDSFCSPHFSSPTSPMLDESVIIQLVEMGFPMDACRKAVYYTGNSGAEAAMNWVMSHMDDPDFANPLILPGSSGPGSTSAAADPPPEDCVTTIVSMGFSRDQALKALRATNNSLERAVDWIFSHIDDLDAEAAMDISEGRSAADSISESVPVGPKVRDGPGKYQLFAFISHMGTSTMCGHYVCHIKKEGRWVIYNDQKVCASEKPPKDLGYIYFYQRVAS
How it was run: as §1

USP54 = USP54 (UniProt Q70EL1)
How it was run: as §1

USP7 = USP7 (UniProt Q93009)
How it was run: as §1

USP8 = target: T5, USP8 (UniProt P40818)
T5 sequence (whole entry): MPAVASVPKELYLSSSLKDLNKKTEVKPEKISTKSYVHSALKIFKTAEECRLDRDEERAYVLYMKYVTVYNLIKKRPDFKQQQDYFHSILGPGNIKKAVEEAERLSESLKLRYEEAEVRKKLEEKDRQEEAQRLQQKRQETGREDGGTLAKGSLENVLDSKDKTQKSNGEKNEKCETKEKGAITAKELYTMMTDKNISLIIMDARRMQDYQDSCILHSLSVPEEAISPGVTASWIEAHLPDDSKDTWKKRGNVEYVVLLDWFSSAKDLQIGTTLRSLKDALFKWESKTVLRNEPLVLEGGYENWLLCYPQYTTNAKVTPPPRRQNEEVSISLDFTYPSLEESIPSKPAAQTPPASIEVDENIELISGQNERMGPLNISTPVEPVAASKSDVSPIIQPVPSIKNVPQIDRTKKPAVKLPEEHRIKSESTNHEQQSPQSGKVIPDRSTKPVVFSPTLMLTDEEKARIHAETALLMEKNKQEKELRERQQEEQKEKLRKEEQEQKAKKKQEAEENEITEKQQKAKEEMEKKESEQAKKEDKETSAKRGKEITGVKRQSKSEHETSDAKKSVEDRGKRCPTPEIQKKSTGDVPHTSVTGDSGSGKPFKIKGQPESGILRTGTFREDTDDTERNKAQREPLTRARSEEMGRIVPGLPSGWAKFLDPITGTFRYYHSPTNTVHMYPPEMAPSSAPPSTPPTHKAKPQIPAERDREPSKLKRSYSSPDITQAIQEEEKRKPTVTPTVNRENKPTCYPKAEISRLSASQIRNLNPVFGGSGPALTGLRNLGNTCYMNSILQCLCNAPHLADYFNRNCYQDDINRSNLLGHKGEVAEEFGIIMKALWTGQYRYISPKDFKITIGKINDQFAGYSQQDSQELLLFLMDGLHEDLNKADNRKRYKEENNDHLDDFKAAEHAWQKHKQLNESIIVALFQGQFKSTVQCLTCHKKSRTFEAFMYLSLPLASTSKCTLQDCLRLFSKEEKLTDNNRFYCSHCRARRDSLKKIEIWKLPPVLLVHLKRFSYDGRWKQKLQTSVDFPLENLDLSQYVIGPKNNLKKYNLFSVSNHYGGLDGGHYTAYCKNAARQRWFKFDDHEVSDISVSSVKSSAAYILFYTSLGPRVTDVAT
How it was run: as §1

USP9X = USP9X (UniProt Q93008)
How it was run: as §1

UniProt O00487 = target: UniProt O00487
How it was run: as §1

Measured: log2 ratio of Biotin-Ahx-Ub-VS probe labelling

Sequence of USP46 (P62068 whole entry): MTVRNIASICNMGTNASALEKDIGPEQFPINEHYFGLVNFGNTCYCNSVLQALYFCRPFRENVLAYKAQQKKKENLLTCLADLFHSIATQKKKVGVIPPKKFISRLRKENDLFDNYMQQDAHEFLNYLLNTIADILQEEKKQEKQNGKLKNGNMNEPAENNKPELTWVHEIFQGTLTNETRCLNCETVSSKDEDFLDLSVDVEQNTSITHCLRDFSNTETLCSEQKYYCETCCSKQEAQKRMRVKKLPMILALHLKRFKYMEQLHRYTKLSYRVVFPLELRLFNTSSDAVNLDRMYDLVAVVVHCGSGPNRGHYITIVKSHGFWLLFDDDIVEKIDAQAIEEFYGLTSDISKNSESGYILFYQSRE
Sequence of USP54 (Q70EL1 whole entry): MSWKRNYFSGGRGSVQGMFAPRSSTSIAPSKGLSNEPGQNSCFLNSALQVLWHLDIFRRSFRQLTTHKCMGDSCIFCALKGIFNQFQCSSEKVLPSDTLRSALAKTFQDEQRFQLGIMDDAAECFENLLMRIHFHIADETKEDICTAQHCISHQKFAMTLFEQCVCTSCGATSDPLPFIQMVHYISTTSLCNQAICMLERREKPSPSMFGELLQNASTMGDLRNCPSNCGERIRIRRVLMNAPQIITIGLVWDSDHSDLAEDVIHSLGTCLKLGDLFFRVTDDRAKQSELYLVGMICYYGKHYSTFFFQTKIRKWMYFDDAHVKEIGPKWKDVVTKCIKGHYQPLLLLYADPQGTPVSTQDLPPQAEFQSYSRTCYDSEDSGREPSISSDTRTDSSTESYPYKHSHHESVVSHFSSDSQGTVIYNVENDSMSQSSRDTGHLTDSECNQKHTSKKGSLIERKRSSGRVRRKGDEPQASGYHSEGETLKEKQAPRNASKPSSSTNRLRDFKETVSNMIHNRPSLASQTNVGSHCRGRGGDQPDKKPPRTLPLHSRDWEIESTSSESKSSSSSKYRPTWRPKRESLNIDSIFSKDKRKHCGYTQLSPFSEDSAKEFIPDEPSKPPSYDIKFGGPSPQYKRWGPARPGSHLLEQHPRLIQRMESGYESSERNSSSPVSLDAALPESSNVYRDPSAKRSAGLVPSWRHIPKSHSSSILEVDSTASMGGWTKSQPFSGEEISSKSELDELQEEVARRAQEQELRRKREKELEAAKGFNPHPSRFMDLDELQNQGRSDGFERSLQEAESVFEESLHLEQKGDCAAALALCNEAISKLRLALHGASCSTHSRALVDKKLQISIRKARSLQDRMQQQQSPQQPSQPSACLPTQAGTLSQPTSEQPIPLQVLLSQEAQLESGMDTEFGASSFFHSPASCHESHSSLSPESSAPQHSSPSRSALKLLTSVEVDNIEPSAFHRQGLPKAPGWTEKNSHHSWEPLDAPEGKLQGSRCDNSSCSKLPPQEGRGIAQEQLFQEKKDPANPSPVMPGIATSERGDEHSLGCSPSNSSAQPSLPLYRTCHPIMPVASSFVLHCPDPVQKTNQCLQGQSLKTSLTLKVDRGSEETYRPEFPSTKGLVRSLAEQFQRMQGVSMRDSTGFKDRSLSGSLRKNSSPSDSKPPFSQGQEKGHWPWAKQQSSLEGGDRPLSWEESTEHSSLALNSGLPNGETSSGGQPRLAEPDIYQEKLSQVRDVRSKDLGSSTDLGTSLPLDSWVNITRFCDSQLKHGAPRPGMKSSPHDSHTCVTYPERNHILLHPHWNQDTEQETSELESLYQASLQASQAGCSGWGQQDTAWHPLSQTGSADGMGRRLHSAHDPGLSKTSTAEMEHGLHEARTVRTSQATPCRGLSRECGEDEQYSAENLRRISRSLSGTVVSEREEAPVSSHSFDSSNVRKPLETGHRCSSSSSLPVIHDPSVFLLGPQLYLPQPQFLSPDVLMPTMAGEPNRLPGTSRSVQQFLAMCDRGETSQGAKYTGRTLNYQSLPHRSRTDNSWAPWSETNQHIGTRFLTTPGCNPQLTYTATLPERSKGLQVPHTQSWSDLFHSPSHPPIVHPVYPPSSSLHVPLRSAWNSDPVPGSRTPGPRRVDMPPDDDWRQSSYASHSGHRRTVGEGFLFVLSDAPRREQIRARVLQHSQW
Sequence of USP7 (Q93009 whole entry, looked up): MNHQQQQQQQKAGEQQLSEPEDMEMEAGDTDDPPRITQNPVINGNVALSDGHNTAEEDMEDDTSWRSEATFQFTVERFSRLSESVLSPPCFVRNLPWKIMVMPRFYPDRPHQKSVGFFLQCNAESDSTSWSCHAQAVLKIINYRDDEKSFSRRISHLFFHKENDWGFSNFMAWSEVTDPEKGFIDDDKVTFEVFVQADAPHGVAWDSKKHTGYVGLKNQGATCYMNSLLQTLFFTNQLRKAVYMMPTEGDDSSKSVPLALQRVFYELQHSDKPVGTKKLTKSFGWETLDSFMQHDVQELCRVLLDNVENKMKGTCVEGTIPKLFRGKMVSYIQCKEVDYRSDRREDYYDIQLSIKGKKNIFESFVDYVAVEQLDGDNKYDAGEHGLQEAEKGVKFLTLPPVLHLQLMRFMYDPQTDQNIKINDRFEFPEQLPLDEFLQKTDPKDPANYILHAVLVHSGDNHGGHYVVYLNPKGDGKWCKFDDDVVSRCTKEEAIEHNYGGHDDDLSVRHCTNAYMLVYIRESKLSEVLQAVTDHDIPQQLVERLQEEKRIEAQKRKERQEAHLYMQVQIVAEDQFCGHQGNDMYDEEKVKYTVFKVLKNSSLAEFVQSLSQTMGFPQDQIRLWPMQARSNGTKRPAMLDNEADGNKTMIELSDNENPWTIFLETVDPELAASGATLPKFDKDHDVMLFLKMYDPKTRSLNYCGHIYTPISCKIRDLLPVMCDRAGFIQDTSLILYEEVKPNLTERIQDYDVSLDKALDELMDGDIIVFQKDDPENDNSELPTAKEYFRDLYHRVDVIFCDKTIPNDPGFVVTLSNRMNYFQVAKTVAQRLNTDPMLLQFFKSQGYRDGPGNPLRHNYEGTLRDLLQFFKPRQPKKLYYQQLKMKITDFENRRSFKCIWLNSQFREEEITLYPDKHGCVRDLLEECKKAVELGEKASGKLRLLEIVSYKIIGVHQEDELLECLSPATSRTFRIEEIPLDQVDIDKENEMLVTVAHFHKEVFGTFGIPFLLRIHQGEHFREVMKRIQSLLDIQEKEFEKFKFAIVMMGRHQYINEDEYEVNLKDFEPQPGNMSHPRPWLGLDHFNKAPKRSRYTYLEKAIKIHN
Sequence of UniProt O00487 (O00487 whole entry): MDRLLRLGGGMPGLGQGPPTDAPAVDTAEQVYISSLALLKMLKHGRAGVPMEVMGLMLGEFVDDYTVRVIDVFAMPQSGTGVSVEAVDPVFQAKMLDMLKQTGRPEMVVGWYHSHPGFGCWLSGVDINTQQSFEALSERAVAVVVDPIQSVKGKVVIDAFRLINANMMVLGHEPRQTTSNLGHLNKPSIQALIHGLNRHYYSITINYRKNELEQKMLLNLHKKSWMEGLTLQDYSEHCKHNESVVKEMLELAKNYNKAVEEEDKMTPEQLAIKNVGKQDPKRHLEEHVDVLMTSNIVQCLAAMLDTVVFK

O=C(CCl)N1CCCCC12CCOCC2
inactive: USP42 -0.368 | USP46 -0.278 | USP47 -0.146 | USP48 -0.525 | USP5 -0.258 | USP54 0.442 | USP7 -0.511 | USP8 -0.237 | USP9X -0.584 | UniProt O00487 -0.282

Reference: the supplement of paper PMC11732987, “Enantioselective OTUD7B fragment discovery through chemoproteomics screening and high-throughput optimisation” (Communications Chemistry, 2025)
